Tau filament bind: binds recombinant human tau filaments | 71,000 tested, 2% active | P10636 | AID 596 | Potency, µM (titrated, usually from 57.1 µM) | recombinant tau filaments, thioflavin S fluorescence, 15 h; filaments grown with octadecylsulfate alongside compound;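 further: actives lower thioflavin S fluorescence by blocking filaments or displacing dye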
Target sequence (P10636 whole entry, looked up): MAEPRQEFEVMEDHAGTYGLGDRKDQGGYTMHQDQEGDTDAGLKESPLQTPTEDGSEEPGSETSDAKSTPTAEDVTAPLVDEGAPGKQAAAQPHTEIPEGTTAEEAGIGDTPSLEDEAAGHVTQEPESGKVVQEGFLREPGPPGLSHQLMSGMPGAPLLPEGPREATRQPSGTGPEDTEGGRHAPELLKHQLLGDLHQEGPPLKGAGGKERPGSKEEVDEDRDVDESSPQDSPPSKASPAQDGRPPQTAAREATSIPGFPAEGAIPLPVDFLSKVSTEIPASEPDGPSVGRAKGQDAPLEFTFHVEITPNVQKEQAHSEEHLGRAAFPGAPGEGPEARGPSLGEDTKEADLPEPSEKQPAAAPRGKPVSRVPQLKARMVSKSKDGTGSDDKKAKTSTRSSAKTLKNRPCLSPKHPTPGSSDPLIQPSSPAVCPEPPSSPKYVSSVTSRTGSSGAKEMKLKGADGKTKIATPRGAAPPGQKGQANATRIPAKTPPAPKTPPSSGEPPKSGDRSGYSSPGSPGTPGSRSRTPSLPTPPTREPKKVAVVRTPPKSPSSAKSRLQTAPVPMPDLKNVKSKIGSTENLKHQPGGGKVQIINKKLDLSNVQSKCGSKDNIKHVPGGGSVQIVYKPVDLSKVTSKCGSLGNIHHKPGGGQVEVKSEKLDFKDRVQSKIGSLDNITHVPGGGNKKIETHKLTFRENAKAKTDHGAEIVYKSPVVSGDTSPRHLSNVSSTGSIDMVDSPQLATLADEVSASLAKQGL
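ThS-based fibril read: tau 1 uM final, inducer ODS 30 uM final, 37 C for 15 h, ex 450/em 510 nm.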
GFP derepression: epigenetic GFP locus derepression in mouse cells | mouse C127i GFP locus derepression, cytometry, 30 h | Potency, µM (series often up to 46.1 µM) | 68,000 tested, 0.09% active
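Murine C127i mammary cells carrying a silenced, stably integrated CMV-driven GFP reporter were treated with compound for 30 hours at 37 C. After PBS washes, GFP-positive cells were counted by laser-scanning microplate cytometry.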
Hsp90 Hop PPI: changes Hsp90-Hop TPR2A binding signal, up or down; AlphaScreen TPR2A-His6 binding biotin-Hsp90 C-terminal peptide; Potency, µM (titrated, usually from 57 µM); 71,000 tested, 0.44% active; active means well fitted curve in either direction with a large enough effect; inconclusive means small, poorly fitted or top-dose-only effect, or another doubt
ERK AVP block: vasopressin-driven ERK pathway inhibition; HEK293-V1b, vasopressin-stimulated pERK AlphaScreen; Potency, µM (highest dose often 57.5 µM), hits mostly inhibitors; 72,000 tested, 0.99% active; AID 995; further: nearly all actives have a fitted effect of over 55% in size
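HEK293 cells stably expressing V1b receptor, preincubated 30 min at 37 °C with compound, then stimulated 5 min with 25 nM vasopressin. Phospho-ERK by AlphaScreen SureFire after 5 h RT; normalized to DMSO and vasopressin; AC50 by Hill fit.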
HBB splicing: hemoglobin beta splicing modulation; HBB splicing reporter cell assay, activation; EGFP reporter with mutant IVS2-654 intron; response scale: normalised to 500 nM splice-correcting PNA; Potency, µM (titrated, usually from 46.1 µM), usual class: activators; 65,000 tested, 0.06% active
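HeLa cells stably expressing EGFP interrupted by mutant beta-globin intron 2 (IVS2-654), 500/well in 2% FCS. Treated with compound for 2 days at 37C. Splicing correction scored as total well GFP intensity (488 nm excitation, 500-520 nm emission); 500 nM antisense PNA served as control.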
Ub-GFP proteasome: proteasome inhibitors stabilizing ubiquitin-GFP reporter; 67,000 tested, under 10 active; Potency, µM (doses to about 45.9 µM), actives largely listed as activators; Ubiquitin-GFP reporter cells, proteasome inhibition, GFP fluorescence; response scale: untreated = 0%, 10 µM MG-132 = 100%; AID 526; active means well fitted activation curve with a large enough effect, not every such curve was filed as active; inconclusive means small, poorly fitted or top-dose-only effect, or another doubt; inactive means no such curve, though single readings can be large or run the other way
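Proteasome blockade was scored as a rise in GFP-expressing U2OS cells carrying a ubiquitin(G76V)-GFP construct, imaged after 4 hr compound treatment at 37 °C across a 46 uM–2.9 nM series.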
A number is an active result; i = inactive; ? = inconclusive; nt = no result shown; [ ] = remark or other dose. Rows were chosen to be rich in hits. Some 3% of all compounds tested hit in one or more screens of this group. Unless noted, the call rests on the fitted dose curve; in most records, active means well fitted curve in the direction sought with a large enough effect; inconclusive means small, poorly fitted or top-dose-only effect, or another doubt; inactive means no such curve, though single readings can be large; an effect the other way counts as inactive or inconclusive.

SMILES | Tau filament bind | GFP derepression | Hsp90 Hop PPI | ERK AVP block | HBB splicing | Ub-GFP proteasome
CN(C)C(=O)CSc1cccc2cccnc12 | i | ? | ? | i | i | i
O=C1OC(O)C(C(Cl)Cl)=C1Cl (stereo unspecified) | i | nt | i | i | i | nt
COCCn1c(=O)c(-c2cc(F)cc(F)c2)nc2cnc(Oc3ccc(OC)cc3)nc21 | 16µM | i[9.22 µM] | i | i | i | i
CCCCn1c(=NC(=O)c2ccco2)c(C(=O)OCC)cc2c(=O)n3ccccc3nc21 | 7.9µM | i | i | i | i | i
O=C1CCC(=O)N1c1ccc(CSc2nnnn2C2CCCCC2)cc1 | i | i | i | 16µM | i | i
CCOC(=O)CCCCC(=O)c1[nH]c(=O)[nH]c1CSc1nc(C)cc(C)n1 | i[11.4 µM] | i | ? | i | i[0.0738 µM] | i[9.17 µM]
N#Cc1cc2sc3nnc(-c4ccncc4)n3c2cc1C#N | 7.9µM | i | i | i | i | i
COc1ccc(-c2cc(-c3cc(F)ccc3O)[nH]n2)cc1OC | i | i | i | 32µM | i[1.84 µM] | i
N#CCSc1nc2cc(C(=O)N3CCC(C(N)=O)CC3)ccc2c2nc3ccccc3n12 | i | i | i | 20µM | i | i
Cc1nc(NCC2CCCO2)c2oc3ccccc3c2n1 (stereo unspecified) | i | i | i | ? | i | i
COCCn1c(=O)c(-c2cc(F)cc(F)c2)nc2cnc(Oc3ccccc3)nc21 | ? | i[9.22 µM] | i | i | i | i
Nc1cc(Cl)c(N)cc1Cl | 25µM | i | i | i | i | i
CN(C)c1ncc2nc(CCc3ccccc3)c(=O)n(-c3ccccc3)c2n1 | i | i[9.22 µM] | 20µM | i | i | i
COc1ccc(-c2csc(N3CCN(C(=O)c4ccco4)CC3)n2)cc1 | i | i | i | 10µM | i | i
CC(C)=N[C@H](C(=O)O)C(C)(C)S | i[11.4 µM] | i[9.22 µM] | i[11 µM] | i[11.5 µM] | i[9.22 µM] | i[9.17 µM]
CC(C)c1ccc2c(c1)CC[C@@H]1[C@@](C)(CN)CCC[C@]21C | nt | nt | nt | i | nt | nt
CCCCCn1c(=NC(=O)c2ccco2)c(C(=O)OCC)cc2c(=O)n3ccccc3nc21 | 5µM | i | i | i | i[0.369 µM] | nt
Cn1c([N+](=O)[O-])cnc1CN1CCN(CCO)CC1 | i[11.4 µM] | i[9.22 µM] | i[11 µM] | i[11.5 µM] | i[9.22 µM] | i[9.17 µM]
Cc1ccc2c(c1)-c1cc(C)nn1C(c1sccc1C)N2 (stereo unspecified) | i | i | 25µM | i | i | i
O=c1cnc2cnc(Oc3cccc(Cl)c3)nc2n1Cc1ccc(F)cc1 | 16µM | i[9.22 µM] | i | i | i | i
Cc1nnc(N2CCN(Cc3ccccc3)CC2)[nH]c1=O | i | i | i | i | i | i
COc1ccc(-c2csc(N3CCC(C(N)=O)(N4CCCCC4)CC3)n2)cc1 | i | i | i | 25µM | i | i
CC(C)c1ccc2c(c1)CC[C@@H]1[C@@](C)(CN)CCC[C@@]21C | 32µM | i[9.22 µM] | i | nt | nt | i
CCOCCCn1c(=NC(=O)c2cccnc2)c(C(=O)OCC)cc2c(=O)n3ccccc3nc21 | i | i | i | ? | i[1.84 µM] | i
O=C1c2ccccc2-c2n[nH]c3cccc1c23 | i | i | i | 10µM | i | i
SMILES | Tau filament bind | GFP derepression | Hsp90 Hop PPI | ERK AVP block | HBB splicing | Ub-GFP proteasome
COCCn1c(=O)c(-c2cc(F)cc(F)c2)nc2cnc(Oc3cccc(Cl)c3)nc21 | 13µM | i[9.22 µM] | i | i | i | i
CCCCn1c(=NC(=O)c2cccnc2)c(C(=O)OCC)cc2c(=O)n3ccccc3nc21 | i | ? | i | i | i | i
Oc1cccc(Nc2nc(NCC3CCCO3)c3ccccc3n2)c1 (stereo unspecified) | i | i | i | 16µM | nt | i
COc1cc(NCC[C@@H]2CCCCN2)c2ncccc2c1 | i[11.4 µM] | i[9.22 µM] | i[11 µM] | i[11.5 µM] | i[9.22 µM] | i[9.17 µM]
O=S(O)O.O=S(O)O.[Co].[NH2-].[NH2-].[NH2-].[NH2-] | i[11.4 µM] | i[9.22 µM] | i[11 µM] | i[11.5 µM] | i[9.22 µM] | i[9.17 µM]
O=C(N/N=C1/C[C@@H](O)[C@@H](O)[C@@H]2[C@H]3C(=O)N(c4ccc(F)cc4F)C(=O)[C@@H]3CC[C@@H]12)OCc1ccccc1 | nt | nt | nt | i[11.5 µM] | i[9.22 µM] | nt
